From PubChem BioAssay (NCI) come the findings set out here.

What all share (experiment): NCI-60 one-dose screen, 48 h (100 = growth as untreated, 0 = no growth, -100 = all killed)
Common to all, as to details: 10 µM unless noted

In experiment [1] the test system is NCI-H23 lung.
Experiment [2] has as its system NCI-H226 lung.
Experiment [3] deals with NCI-H322M lung.
Experiment [4] deals with HOP-62 NSCLC.
Experiment [5] relates to NCI-H460 lung.
The test system of experiment [6] is HOP-92 NSCLC.
Experiment [7] has as its system NCI-H522 lung.
Experiment [8] has as its system A549/ATCC NSCLC.
Experiment [9] has as its system 786-0 renal.
For experiment [10], the system named is COLO 205 colon.

SMILES strings stand for the structures. This is part of a sample that, as a whole, favours compounds with a hit. Of some 83,000 tested, about 20% had one in any assay.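 Growth was measured after 48 h exposure to one concentration of compound in 96-well plates. Values under 10 count as active.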 Values without a mark were called inactive. Active and inactive are the calls of the source.

As for `CN(C)CCOc1ccc(C(=O)C2[C@H](c3ccc(Cl)cc3)[C@@H](c3ccccc3)NC23C(=O)Nc2ccc(Br)cc23)cc1` (stereo not given in full), the growth is -2.68% (active) in experiment [1]; 43.7% in experiment [2]; 53.7% in experiment [3]; 75.9% in experiment [4]; -78.1% (active) in experiment [5]; 23.5% in experiment [6]. The growth in [7] was -2.86% (active); in experiment [8] it was 4.59% (active); in experiment [9], -72.5% (active); in [10], -69% (active).
`CN(C)c1ccnc(NCCCSC(c2ccccc2)(c2ccccc2)c2ccccc2)c1`: the growth in experiment [1] is 62.7%; in [2], 53%; in experiment [3] it was 61.5%; in [4], 74.3%; in experiment [5], -19.2% (active); in experiment [6], -2.94% (active). In addition, the growth was 41.1% in experiment [7], 48.4% in experiment [8], 8.23% (active) in experiment [9] and -74.6% (active) in [10].
Consider `O=C(COc1ccc(NC(=O)Nc2ccc(Cl)c(Cl)c2)cc1)N=Nc1c(O)[nH]c2ccc(Br)cc12`, for which the growth in [1] is -10.7% (active); in experiment [2], -58.1% (active); in experiment [3], -15.4% (active); in [4], -71.3% (active); in [5] it was 7.45% (active); in experiment [6], -43.5% (active). The growth in experiment [7] is -64.7% (active); in experiment [8] it was -45.8% (active); in experiment [9] it was -70.3% (active); in [10], -57% (active).
Take `COc1ccc(C2=NN(C(C)=O)C(c3ccc(OCc4ccc(Cl)cc4)c(OC)c3)C2)cc1OC` (stereo not given): the growth in [1] is 58%; in [2], 49.9%; in experiment [3], 81.9%; in [4], 76.2%; in [5], 41.3%; in experiment [6] it was 37.1%. Moreover, the growth is 28.5% in [7], 29% in experiment [8], 57.9% in [9] and 41.3% in [10].
Take `Cn1cc(NC(=O)c2cc(NC(=O)c3ccc(C#Cc4ccccc4)cc3)cn2C)cc1C(=O)NCCCN1CCOCC1`: the growth in experiment [1] was 58.9%; in experiment [2] it was 69.7%; in experiment [3], 81%; in [4], 85.4%; in experiment [5], -15.3% (active); in [6], -11.5% (active). The growth is -52.2% (active) in experiment [7], 33.3% in experiment [8], -4.75% (active) in experiment [9] and -78.7% (active) in [10].
`CCCCSc1nc(NCCc2c[nH]c3ccccc23)c(C#N)c(-c2ccc(F)cc2)n1`: the growth in experiment [1] was 82.3%; in experiment [2], 72.5%; in [3] it was 86.3%; in experiment [4], 68.5%; in [5], 25.7%; in experiment [6], 55.7%. Moreover, the growth in experiment [7] is 69%; in experiment [8], 74.5%; in experiment [9] it was 71.8%; in experiment [10], 57.8%.
Consider `O=C1Nc2ccc([N+](=O)[O-])cc2C1=Nc1ccccc1`, for which the growth was 106% in [1]; 102% in experiment [2]; 96.1% in experiment [3]; 114% in [4]; 109% in experiment [5]; 118% in experiment [6]. The growth in [7] is 110%; in experiment [8] it was 130%; in experiment [9], 102%; in experiment [10], 108%.
With `COc1ccccc1C(=O)NN1C(=O)/C(=C/C2=Cc3ccccc3OC2)SC1=S`, the growth is 106% in experiment [1]; 98.9% in [2]; 99.4% in [3]; 106% in [4]; 120% in experiment [5]; 86.6% in [6]. Also, the growth is 97.9% in [7], 103% in [8], 104% in experiment [9] and 119% in [10].
As for `CC(=O)Nc1ccc(-n2cnc3ccc(-c4ccc(O)cc4)cc32)cc1`, the growth in experiment [1] is 41.3%; in [2], 52.5%; in experiment [3], 44%; in [4], 53%; in experiment [5], 38.7%; in experiment [6], 66%. Besides, the growth in [7] was 54%; in experiment [8], 44%; in [9] it was 48.5%; in experiment [10], 123%.
On to `CC(C)CSc1nc(NCCc2c[nH]c3ccccc23)c(C#N)c(-c2ccc(F)cc2)n1`, for which the growth was 72.9% in experiment [1]; 44.9% in experiment [2]; 91.2% in experiment [3]; 34.9% in experiment [4]; 11.6% in experiment [5]; 50.9% in experiment [6]. Further, the growth in experiment [7] is 62.4%; in [8] it was 51.2%; in experiment [9], 67.9%; in experiment [10], 31.6%.
Consider `NS(=O)(=O)c1ccc(N=Nc2c(O)n(CC(=O)Nc3ccccc3Cl)c3ccccc23)cc1`, for which the growth in experiment [1] is 30%; in [2], -1.16% (active); in [3] it was 29.2%; in [4], 17.6%; in [5], 14.5%; in experiment [6], 33.7%. Besides, the growth in experiment [7] was 51.8%; in experiment [8], 18.5%; in [9], 11.9%; in [10], -19.1% (active).
In the case of `CN1CCN(c2ccc(C(=O)/C=C/c3ccc(Br)cc3)cc2)CC1`, the growth was 52.4% in [1]; 12.6% in experiment [2]; 62.8% in experiment [3]; 22.1% in [4]; 64.4% in experiment [5]; 13.2% in [6]. The growth was 52.8% in experiment [7], 7.46% (active) in [8], 19.5% in [9] and -14.7% (active) in experiment [10].
For the compound `COc1ccc(-c2cc(C(=O)NCc3ccccc3)nn2-c2ccc(S(C)(=O)=O)cc2)cc1OC`, the growth is 105% in [1]; 98.5% in [2]; 122% in experiment [3]; 99.7% in [4]; 108% in experiment [5]; 73% in [6]. Besides, the growth is 87.4% in experiment [7], 93.8% in [8], 98.6% in experiment [9] and 116% in experiment [10].
